The record followed here is the supplement of paper PMC8975748.

Where a name gives a salt, the structure may show the parent alone. ± gives the standard deviation of the averaged measurements.

Experiment [1] concerns Saccharomyces cerevisiae BY4741 SeMeCo community. Put plainly: z-score of subpopulation abundance vs DMSO median, subpopulation auxotrophic for M; higher = larger share of this subpopulation than in DMSO controls. Conditions: 10 µM; 24 h; SM minimal medium; subpopulation (auxotrophy): M. The essentials: (§1)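 Subpopulation abundance was reported as a z-score against the median of vehicle wells. The Saccharomyces cerevisiae BY4741 community, carrying four plasmids that each restored one auxotrophy and encoded a distinct fluorescent protein, was grown 24 h in minimal SM medium in 384-well plates holding library drugs at 10 µM final. Cells were paraformaldehyde-fixed and imaged by automated confocal microscopy, with single-auxotroph fluorescent strains used for thresholds and autofluorescence correction.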

Experiment [2] shares this test system. Put plainly: z-score of subpopulation abundance vs DMSO median, subpopulation auxotrophic for L; higher = larger share of this subpopulation than in DMSO controls. Conditions: 10 µM; 24 h; SM minimal medium; subpopulation (auxotrophy): L. Put shortly:
as §1

For experiment [3] the test system is unchanged. Put plainly: z-score of subpopulation abundance vs DMSO median, subpopulation auxotrophic for U; higher = larger share of this subpopulation than in DMSO controls. The note with it: 10 µM; 24 h; SM minimal medium; subpopulation (auxotrophy): U. Put shortly: as §1
Experiment [4] shares this test system. Briefly: z-score of subpopulation abundance vs DMSO median, subpopulation auxotrophic for H; higher = larger share of this subpopulation than in DMSO controls. The note with it: 10 µM; 24 h; SM minimal medium; subpopulation (auxotrophy): H. Put shortly: as §1
The test system is the same in experiment [5]. Briefly: z-score of subpopulation abundance vs DMSO median, subpopulation auxotrophic for LU; higher = larger share of this subpopulation than in DMSO controls. Conditions: 10 µM; 24 h; SM minimal medium; subpopulation (auxotrophy): LU. The essentials:
as §1

The test system is the same in experiment [6]. Put plainly: z-score of subpopulation abundance vs DMSO median, subpopulation auxotrophic for LM; higher = larger share of this subpopulation than in DMSO controls. The note with it: 10 µM; 24 h; SM minimal medium; subpopulation (auxotrophy): LM. Put shortly: as §1
Experiment [7] shares this test system. Put plainly: z-score of subpopulation abundance vs DMSO median, subpopulation auxotrophic for HM; higher = larger share of this subpopulation than in DMSO controls. The note with it: 10 µM; 24 h; SM minimal medium; subpopulation (auxotrophy): HM. The essentials: as §1
For experiment [8] the test system is unchanged. Put plainly: z-score of subpopulation abundance vs DMSO median, subpopulation auxotrophic for HU; higher = larger share of this subpopulation than in DMSO controls. Conditions: 10 µM; 24 h; SM minimal medium; subpopulation (auxotrophy): HU. The essentials: as §1
For experiment [9] the test system is unchanged. Put plainly: z-score of subpopulation abundance vs DMSO median, subpopulation auxotrophic for HL; higher = larger share of this subpopulation than in DMSO controls. Conditions: 10 µM; 24 h; SM minimal medium; subpopulation (auxotrophy): HL. The essentials:
as §1

Experiment [10] has the same test system. Briefly: z-score of subpopulation abundance vs DMSO median, subpopulation auxotrophic for HLU; higher = larger share of this subpopulation than in DMSO controls. The note with it: 10 µM; 24 h; SM minimal medium; subpopulation (auxotrophy): HLU. The essentials: as §1
The test system is the same in experiment [11]. Put plainly: z-score of subpopulation abundance vs DMSO median, subpopulation auxotrophic for HLM; higher = larger share of this subpopulation than in DMSO controls. The note with it: 10 µM; 24 h; SM minimal medium; subpopulation (auxotrophy): HLM. Put shortly:
as §1

The test system is the same in experiment [12]. Briefly: z-score of subpopulation abundance vs DMSO median, subpopulation auxotrophic for HUM; higher = larger share of this subpopulation than in DMSO controls. Conditions: 10 µM; 24 h; SM minimal medium; subpopulation (auxotrophy): HUM. The essentials:
as §1

Experiment [13] shares this test system. Briefly: z-score of subpopulation abundance vs DMSO median, subpopulation auxotrophic for LUM; higher = larger share of this subpopulation than in DMSO controls. The note with it: 10 µM; 24 h; SM minimal medium; subpopulation (auxotrophy): LUM. The essentials:
as §1

For experiment [14] the test system is unchanged. Put plainly: z-score of subpopulation abundance vs DMSO median, subpopulation auxotrophic for HLUM; higher = larger share of this subpopulation than in DMSO controls. Conditions: 10 µM; 24 h; SM minimal medium; subpopulation (auxotrophy): HLUM. The essentials:
as §1

For experiment [15] the test system is unchanged. Briefly: z-score of prototroph abundance vs DMSO median; higher = larger share of this subpopulation than in DMSO controls. The note with it: 10 µM; 24 h; SM minimal medium; subpopulation (auxotrophy): Prototroph. The essentials:
as §1

Experiment [16] shares this test system. Briefly: z-score of subpopulation abundance vs DMSO median, subpopulation auxotrophic for UM; higher = larger share of this subpopulation than in DMSO controls. Conditions: 10 µM; 24 h; SM minimal medium; subpopulation (auxotrophy): UM. Put shortly:
as §1

Experiment [17] has the same test system. Put plainly: mean cell size (pixel area) (pixels); higher = larger cells. Conditions: 10 µM; 24 h; SM minimal medium. The essentials: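 Mean cell pixel area per well was measured in a four-plasmid fluorescent community of Saccharomyces cerevisiae BY4741, where every plasmid complements one auxotrophy and carries a fluorescent marker. Cells from an overnight preculture at OD600 = 1.0 were diluted to OD600 = 0.3 and dispensed at 70 µl into 384-well plates acoustically predosed with drug to a final 10 µM in SM medium. Incubation lasted 24 h, followed by paraformaldehyde fixation, automated confocal imaging and analysis in Harmony. Reported figures are averaged over 3 replicates. Same SeMeCo high-content imaging drug screen: Selleck FDA-approved drugs at 10 µM, 24 h in SM medium, 384-well plates, 3 replicates.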

For the molecule `COC1C(O)CC(=O)OC(C)CC=CC=CC(OC2CCC(N(C)C)C(C)O2)C(C)CC(CC=O)C1OC1OC(C)C(OC2CC(C)(O)C(O)C(C)O2)C(N(C)C)C1O` (stereo unspecified) [Spiramycin], the “z-score of subpopulation abundance” value in [1] is -0.36; in [2], -0.29; in experiment [3], 0.01; in experiment [4], -0.16; in experiment [5], -0.46; in [6], -0.48. The “z-score of subpopulation abundance” value in experiment [7] is -0.27; in experiment [8], 0.31; in [9] it was 0.65; in experiment [10] it was -0.77; in experiment [11], 0.43; in experiment [12] it was -0.02. The “z-score of subpopulation abundance” value in experiment [13] is -0.43; in [14], 0.17.
Take `C=CCN1CCCC1CNC(=O)c1cc2nn[nH]c2cc1OC` (stereo unspecified) [Alizapride HCl]: the “z-score of prototroph abundance” value in experiment [15] was -0.2. The “z-score of subpopulation abundance” value in experiment [1] was -0.5; in experiment [2], 0.16; in experiment [3], 0.74; in experiment [4], -0.87; in experiment [5] it was 0.9; in [6], -0.39. Also, the “z-score of subpopulation abundance” value is -0.31 in experiment [7]; 0.88 in experiment [8]; 0.58 in experiment [16]; -0.36 in [9]; 0.1 in experiment [10]; -0.44 in experiment [11]. Further, the “z-score of subpopulation abundance” value in experiment [12] is 0; in [14], 0.23.
Regarding `COc1cc2c(cc1OC)[C@@H]1Cc3ccc(OC)c(OC)c3CN1CC2` [Rotundine], the “z-score of prototroph abundance” value in [15] is -0.12. Moreover, the “z-score of subpopulation abundance” value is 0.07 in [1]; -0.28 in experiment [2]; 0.7 in experiment [3]; 0.16 in experiment [5]; -0.15 in [6]; -0.02 in experiment [7]. The “z-score of subpopulation abundance” value was 0.17 in experiment [8]; -0.01 in [16]; 0.52 in [9]; 0.67 in experiment [10]; -0.41 in [11]; 0.14 in experiment [12]. The “z-score of subpopulation abundance” value is -0.04 in experiment [13] and 0.13 in experiment [14].
As for `NC(CO)(CO)CO` [Trometamol], the “z-score of prototroph abundance” value in experiment [15] was -0.35. Also, the “z-score of subpopulation abundance” value in experiment [1] was 0.08; in [2], 0.58; in experiment [3] it was 0.6; in experiment [4], -0.42; in [5], 0.36; in [6] it was -0.62. The “z-score of subpopulation abundance” value is -0.48 in [7]; 0.55 in experiment [8]; 0.88 in experiment [16]; 0 in experiment [9]; -0.13 in [10]; -0.69 in [11]. Also, the “z-score of subpopulation abundance” value in experiment [12] was -0.08; in experiment [13], 0.42; in experiment [14] it was -0.35.
Regarding `CCCCCCCCCCCCCCCC[N+](C)(C)C` [Cetrimonium Bromide (CTAB)], in experiment [17], the mean cell size worked out at 10.8 ± 0.24. The “z-score of subpopulation abundance” value in experiment [1] was -4.82; in experiment [2] it was -1.79; in experiment [3] it was -1.73; in experiment [5], 3.88; in experiment [7], 10.1; in experiment [16] it was 12.1. The “z-score of subpopulation abundance” value in [9] was determined as 10.9; in [10] it was 19.1; in experiment [11], 50.7; in experiment [12] it was 34.1; in experiment [14] it was 29.4.
Turning to `CO/N=C(\C(=O)N[C@@H]1C(=O)N2C(C(=O)O)=C(CSC(=O)c3ccco3)CS[C@H]12)c1csc(N)n1` [Ceftiofur HCl], the mean cell size in [17] was found to be 12.54 ± 0.051. In addition, the “z-score of subpopulation abundance” value in experiment [1] is -0.14; in experiment [2] it was -0.69; in [3], 1.47; in [4] it was -0.05; in [5], 1; in experiment [7], 0.46. In addition, the “z-score of subpopulation abundance” value in experiment [16] was 1.05; in experiment [9], -0.8; in experiment [10], 0.02; in experiment [11] it was 0.11; in experiment [12] it was 2.38; in experiment [13] it was -0.05. Also, the “z-score of subpopulation abundance” value in experiment [14] was 0.19.
Turning to `CC(=O)N[C@H]1[C@H]([C@H](O)[C@H](O)CO)OC(C(=O)O)=C[C@@H]1NC(=N)N` [Zanamivir], the “z-score of prototroph abundance” value in experiment [15] was -0.31. In addition, the “z-score of subpopulation abundance” value was 0.82 in experiment [1]; 1.27 in experiment [2]; -1.03 in experiment [3]; 0.63 in [4]; -0.15 in [5]; 1.52 in [6]. The “z-score of subpopulation abundance” value is 0.87 in [7]; -0.41 in experiment [8]; -0.2 in experiment [16]; 1.66 in experiment [9]; 0.56 in [10]; 0.19 in [11]. The “z-score of subpopulation abundance” value in experiment [12] is 0.23; in experiment [14], 0.38.
